Records with an inconclusive call do not appear. Active and inactive are the calls of the source. Calls come from the whole dose curve; as a rule, active = well fitted inhibition curve with a large enough effect in the signal ratio, with a control signal flat (not every such curve was filed as active); inconclusive = small, poorly fitted or top-dose-only effect, or effect the other way, or a change in a side signal; inactive = flat fitted curve, though single readings scatter; the % refers to the signal ratio.
Target: Peroxisome proliferator-activated receptor gamma (Homo sapiens) (UniProt P37231)
Assay: qHTS assay for small molecule antagonists of peroxisome proliferator-activated receptor gamma signaling (AID 588537); note: % of control where 0% means no effect
Conditions: HEK293 PPARg-UAS-bla, beta-lactamase ratio, antagonist mode; series mostly up to 76.8 µM; activity, negative = inhibition: at the top concentration
Description: NIH Chemical Genomics Center [NCGC]
U.S. Environmental Protection Agency [EPA]
National Institutes of Environmental Health Sciences [NIEHS]
National Toxicology Program [NTP]
The Peroxisome proliferator-activated receptors (PPARs) are lipid-activated transcription factors of the nuclear receptor superfamily with three distinct subtypes namely PPAR alpha, PPAR delta (also called PPAR beta) and PPAR gamma. All these subtypes heterodimerizes with Retinoid X receptor (RXR) and these heterodimers regulate transcription of various genes. PPAR-gamma (glitazone receptor) ligands have been used in the treatment of type 2 diabetes and dyslipidaemia. It is involved in the regulation of glucose and lipid metabolism. PPAR-gamma activates certain genes like Paraoxonase 1 which is responsible for hydrolyzing organophosphates. PPAR-gamma ligands may also be therapeutically important in the treatment of coronary artery disease, obesity and cancer and atherosclerosis.
NCGC Assay Protocol Summary
Using a beta-lactamase reporter-gene under control of Peroxisome Proliferator-Activated-gamma (PPAR-gamma) response element, a cell-based assay [GeneBLAzer PPAR-gamma-UAS-bla assay developed by Invitrogen] was used to measure PPAR-gamma ligands signaling. GeneBLAzer PPAR-gamma-UAS-bla-HEK293 cells were used with assay medium containing 1% charcoal/dextran treated FBS. The assay was performed in clear bottom black Greiner 1536-well plates. Library compounds were measured for their ability to inhibit the reporter gene activity. Compounds were screened in a titration series in 1536-well format. The fluorescence intensity (405 nm excitation, 460/530 nm emission) was measured using an EnVision plate reader. Data was normalized relative to Rosiglitazone control (50 nM, 100%), and DMSO only wells (basal, 0%). Concentration-response titration points for each compound were fitted to the Hill equation yielding concentrations of half-maximal inhibition (IC50) and maximal response (efficacy) values.
qHTS protocol for PPAR-gamma beta-lactamase assay in antagonist mode
[Step] [Parameter] [Value] [Description]
1. Reagent; 5 uL; 3000 cells/well
2. Incubation; 37 C for 6-6.5 hrs
4. Controls (GW9662, PPAR-gamma antagonist); 23 nL,
5. Agonist (Stimulator); 1uL; Rosiglitazone at 50 nM (final) concentration
6. Incubation; 37 C for 16 hrs
7. Detection reagent; 1 uL of CCF4-dye
8. Incubation; RT for 2 hrs
9. Detection; Fluorescence; Envision plate reader

Chain of Peroxisome proliferator-activated receptor gamma (Homo sapiens) (P37231 whole entry, looked up): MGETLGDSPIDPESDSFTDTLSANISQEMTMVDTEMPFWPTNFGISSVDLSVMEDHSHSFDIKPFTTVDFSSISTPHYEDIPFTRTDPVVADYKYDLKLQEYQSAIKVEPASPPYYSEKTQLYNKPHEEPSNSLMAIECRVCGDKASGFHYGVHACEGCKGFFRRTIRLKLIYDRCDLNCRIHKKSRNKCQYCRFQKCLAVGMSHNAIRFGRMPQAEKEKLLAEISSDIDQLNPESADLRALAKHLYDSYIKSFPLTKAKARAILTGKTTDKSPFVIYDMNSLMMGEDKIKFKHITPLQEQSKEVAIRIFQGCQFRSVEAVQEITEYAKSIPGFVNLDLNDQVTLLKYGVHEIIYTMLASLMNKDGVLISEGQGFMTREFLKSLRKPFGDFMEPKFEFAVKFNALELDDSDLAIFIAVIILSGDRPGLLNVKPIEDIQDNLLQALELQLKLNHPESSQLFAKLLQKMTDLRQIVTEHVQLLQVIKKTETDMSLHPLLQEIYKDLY

Compound | outcome | activity, negative = inhibition
CCCCC(CC)CN (stereo not given) | inactive | 
COc1cc(/C=C/c2ccccc2)oc(=O)c1 |  | 1.94% (inactive)
O=NO |  | 0.526% (inactive)
O=C1CCc2ccccc2O1 |  | 6.41% (inactive)
C/C=C\c1ccc(OC)cc1 |  | 1.74% (inactive)
C=C(C)C1CC=C(C)C(O)C1 (stereo not given) |  | 0.391% (inactive)
CCC(C)c1ccccc1O (stereo not given) | inactive | 
C=CC(C)(CCC=C(C)C)OC(C)=O (stereo not given) |  | 12.3% (inactive)
CCC(O)OC(O)CC (stereo not given) | inactive | 
O=C(O)c1ccc(O)cc1O |  | -2.64% (inactive)
C[Si](C)(C)O[Si](C)(C)O[Si](C)(C)C |  | 2.25% (inactive)
CCCCCCCCCCCCCCC1CO1 (stereo not given) | inactive | 
Nc1ccc(Cl)cc1Cl | inactive | 
c1ccc2scnc2c1 |  | 7.25% (inactive)
CC1(C)S[C@@H]2[C@H](NC(=O)COc3ccccc3)C(=O)N2[C@H]1C(=O)O |  | 6.53% (inactive)
CCCCCCCCOC(=O)c1cc(O)c(O)c(O)c1 |  | 5.29% (inactive)
O=C1c2ccccc2C(=O)C1c1ccc2ccccc2n1 |  | 3.02% (inactive)
CC1=CC(C)(C)Nc2ccccc21 | inactive | 
O=C(O)CC(C(=O)O)C(CC(=O)O)C(=O)O (stereo not given) |  | 5.22% (inactive)
CCO |  | 2.81% (inactive)

Compound | outcome | activity, negative = inhibition
ClCCCl | inactive | 
C=CCOC(=O)c1ccccc1C(=O)OCC=C | inactive | 
O=C(O)c1ccccc1C(c1ccc(O)cc1)c1ccc(O)cc1 |  | 6.09% (inactive)
CCCCCCCCCCCCCC(=O)O |  | 8.42% (inactive)
O=S(=O)(O)c1ccccc1 |  | 2.76% (inactive)
COc1c2ccoc2cc2oc(=O)ccc12 |  | -1.84% (inactive)
COC(=O)c1ccc(C=O)cc1 | inactive | 
C=CCc1ccc(OC)c(OC)c1 | inactive | 
CC1(C)CC(N=C=O)CC(C)(CN=C=O)C1 (stereo not given) |  | -0.713% (inactive)
CC(=O)OC/C=C(\C)CCC=C(C)C | inactive | 
CC(C)=CCCC(C)CCO (stereo not given) | inactive | 
O=C(O)c1ccccc1 |  | 4.29% (inactive)
O=[N+]([O-])c1cccc(Cl)c1Cl |  | 8.81% (inactive)
CCO[Si](CCCN)(OCC)OCC |  | 3.97% (inactive)
CN(C)C=O | inactive | 
Cc1ccc([N+](=O)[O-])cc1N | inactive | 
Clc1cc(Cl)c(Cl)cc1Cl |  | 5.58% (inactive)
O=C(Nc1ccccc1)c1ccccc1O |  | -13.4% (inactive)
CCCN(CCC)C(=O)SCC |  | 10.3% (inactive)
c1ccc2c(c1)[nH]c1ccccc12 | inactive | 
